Laboratory results published in PubChem BioAssay (NCI).
The panel holds about 83,000 compounds, 20% with a hit somewhere; the sample as a whole holds those more often.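 Single-dose data. Exposure time 48 hours. Values below 10 considered active.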 Values without a mark were called inactive. Active and inactive are the calls of the source.

Legend:
Experiment in all cases: NCI-60 one-dose screen, 48 h (100 = growth as untreated, 0 = no growth, -100 = all killed)
Conditions in all cases: 10 µM unless noted
DU-145 prostate = system: DU-145 prostate
K-562 leukemia = system: K-562 leukemia
MALME-3M melanoma = system: MALME-3M melanoma
MDA-MB-231 breast = system: MDA-MB-231 breast
RXF 393 renal = system: RXF 393 renal
SF-268 CNS = system: SF-268 CNS
SF-295 CNS = system: SF-295 CNS
SF-539 CNS = system: SF-539 CNS
UACC-257 melanoma = system: UACC-257 melanoma
M14 melanoma = system: M14 melanoma
HCT-15 colon = system: HCT-15 colon
HT29 colon = system: HT29 colon
SNB-75 CNS = system: SNB-75 CNS
SNB-19 CNS = system: SNB-19 CNS
U251 CNS = system: U251 CNS
PC-3 prostate = system: PC-3 prostate
UACC-62 melanoma = system: UACC-62 melanoma
LOX IMVI melanoma = system: LOX IMVI melanoma
SK-MEL-28 melanoma = system: SK-MEL-28 melanoma

| Compound | growth (DU-145 prostate) | growth (K-562 leukemia) | growth (MALME-3M melanoma) | growth (MDA-MB-231 breast) | growth (RXF 393 renal) | growth (SF-268 CNS) | growth (SF-295 CNS) | growth (SF-539 CNS) | growth (UACC-257 melanoma) | growth (M14 melanoma) | growth (HCT-15 colon) | growth (HT29 colon) | growth (SNB-75 CNS) | growth (SNB-19 CNS) | growth (U251 CNS) | growth (PC-3 prostate) | growth (UACC-62 melanoma) | growth (LOX IMVI melanoma) | growth (SK-MEL-28 melanoma) |
| --- | --- | --- | --- | --- | --- | --- | --- | --- | --- | --- | --- | --- | --- | --- | --- | --- | --- | --- | --- |
| Cc1cc(C)c(NC(=O)c2sc3nc4c(cc3c2N)CCCCCC4)c(C)c1 | 66.4% | 16.8% | 57.4% | 88.2% | 65.8% | 59.4% | 38.1% | 60% | 62.8% | 27% | 41.1% | 19% | 57.6% | 49.1% | 35.3% | 47.9% | 34.5% | 58.7% | 75.2% |
| COc1cc2c(Nc3ccc(NC(=O)Nc4ccc(Cl)c(C(F)(F)F)c4)c(Cl)c3)ncnc2cc1OCCCN1CCN(C)CC1 | 2.84% (active) | -61% (active) | -50.8% (active) | -60.2% (active) | -40.5% (active) | 20.2% | -67.3% (active) | -77.9% (active) | 54.6% | 0.0561% (active) | 86.7% | 1.14% (active) | 31.3% | -79% (active) | -89.5% (active) | -25.3% (active) | 0.23% (active) | -88.3% (active) | 36.1% |
| CCCCCCC/C=C/[C@H]1O[C@]23C(=O)C[C@@]4(C[C@@H](OC5OC(CO)C(O)C(O)C5O)C[C@@H]4[C@H]2C=C1C)OC3=O (stereo partly specified) | 39.8% | 9.99% (active) | 7.25% (active) | 5.73% (active) | -43.7% (active) | 48.3% | 58.5% | -14.3% (active) | 29% | -12.2% (active) | -5.27% (active) | 0.865% (active) | 70.6% | 21.2% | -2.96% (active) | 21% | 14.2% | -67.7% (active) | -5.61% (active) |
| COc1cc(-c2nn(-c3ccc(Br)cc3)cc2CO)ccc1O | 93.6% | 74.2% | 119% | 68.9% | 116% | 77.7% | 98.6% | 92% | 90.7% | 102% | 87.4% | 88.8% | 87.7% | 94% | 95.2% | 75% | 78.9% | 86.5% | 110% |
| CC(=O)OCC1OC(OC2C(COC(C)=O)OC(OCCC[S-])C(OC(C)=O)C2OC(C)=O)C(OC(C)=O)C(OC(C)=O)C1OC(C)=O.[Au+].c1ccc(CN2[CH-]N(Cc3ccccc3)C(c3ccccc3)=C2c2ccccc2)cc1 (stereo unspecified) | 26.1% | 4.75% (active) | -8.9% (active) | -34.7% (active) | 25.7% | 40.1% | 7.32% (active) | 35.6% | 12.5% | 25% | 25.6% | 15.7% | 45.5% | 23.2% | 5.17% (active) | 17.7% | 13.4% | 11.3% | 28.4% |
| Nn1c(SCC(=O)Nc2ccc(Cl)cc2)nnc1-c1cc(F)c(Cl)cc1Cl | 108% | 77.4% | 92.6% | 81.8% | 117% | 97.4% | 87.9% | 92.9% | 98.2% | 96.9% | 79.3% | 95% | 81.2% | 98% | 94.4% | 85.7% | 65.8% | 86% | 98.1% |
| S=C(Nc1ccccc1)c1ccccn1 | 120% | 99.7% | 114% | 102% | 128% | 105% | 114% | 91.1% | 31.3% | 90.6% | 96.8% | 86.4% | 97.3% | 97.5% | 95.2% | 92.2% | 90.3% | 85.9% | 104% |
| Nc1ccc(C(=O)Nc2cccc(C(=O)Nc3ccc4c(O)c(N=Nc5ccc(N=Nc6ccc(S(=O)(=O)O)cc6)cc5)c(S(=O)(=O)O)cc4c3)c2)cc1 | 107% | 88.1% | 93.8% | 101% | 109% | 102% | 104% | 102% | 111% | 97.3% | 102% | 97.6% | 85.7% | 107% | 107% | 98.2% | 98.6% | 94.7% | 99.7% |
| Nc1c(C(=O)Nc2ccccn2)sc2nc3c(cc12)CCCC3 | 72% | 14.1% | 62.7% | 66.5% | 84.7% | 62.4% | 34% | 39.3% | 67.8% | 18% | 27.4% | 21.7% | 38.1% | 45.7% | 33.2% | 64.9% | 41.2% | 41.5% | 64.8% |
| COc1cc(/C=N/Nc2nc(-c3ccc(F)cc3)c(C#N)c(N3CCOCC3)n2)ccc1O | 96.3% | 85.3% | 122% | 99.8% | -0.23% (active) | 99.8% | 106% | 93.7% | 102% | 114% | 99.9% | 96% | 84% | 92.9% | 97.6% | 96.4% | 99% | 107% | 99.9% |
| CN(C)CSc1nc2ccccc2s1 | 105% | 119% | 86.7% | 91.7% | 106% | 101% | 92.8% | 94.2% | 113% | 88.8% | 97.9% | 95% | 75.2% | 110% | 103% | 74.8% | 95.9% | 90% | 108% |
| CCOCCc1c(O)nc(SC)[nH]c1=O | 107% | 112% | 130% | 111% | 161% | 116% | 113% | 93.7% | 23.9% | 98.9% | 98.2% | 101% | 78.7% | 95.9% | 103% | 91.1% | 98.1% | 105% | 99.2% |
| N#Cc1c(-c2ccc(Cl)cc2)cc(-c2cc3ccccc3o2)nc1SCC(=O)c1ccc(Cl)cc1 | 121% | 118% | 90.6% | 95.5% | 116% | 99.3% | 90.1% | 112% | 112% | 96.9% | 91.4% | 97.1% | 76.7% | 99.9% | 93.8% | 84.6% | 93.5% | 91% | 100% |
| Nc1c(C(=O)Nc2ccccn2)sc2nc3c(cc12)C(=O)CCC3 | 5.74% (active) | 22.2% | 58.2% | 51.6% | 1.88% (active) | 53.1% | 16.2% | 14.6% | 69.8% | 18.3% | 28.5% | 12.4% | 8.84% (active) | 28.2% | 29.5% | 37.9% | 34.9% | 44.4% | 56.4% |
